Consider six sequences from the supplement of paper PMC6555819.

What all share (test): PBM binding z-score (relative to random genomic background probes); higher = stronger binding; sequences stand for … in GC…GCGATTGACAGCGTAGAATGAAGG
Assay [1] deals with FXR:RXRa (NR concentration 270 nM, RXRa partner concentration 90 nM). In a few lines: (§1)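 Probes were double-stranded and carried 34-nt variable regions with direct-repeat seeds, single-nucleotide variants, half-site ablations and random human genomic background sequences, printed on custom Agilent 4×180K protein-binding microarrays. Arrays were incubated 1 h with ligand-free nuclear receptor dimers in PBS pH 7.4, 2% milk, 0.02% Triton X-100, 1 mM DTT, 0.2 mg/mL BSA and 0.4 mg/ml salmon testes DNA. Antibodies against each partner (one per run) detected binding, and scanned fluorescence was regression-normalized. Binding z-scores use the random background probes as reference.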

Assay [2] relates to LXRa:RXRa (NR concentration 270 nM, RXRa partner concentration 90 nM). In a few lines: as §1
In assay [3] the test system is LXRa homodimer (NR concentration 270 nM). In a few lines: as §1
Assay [4] has as its system LXRb:RXRa (NR concentration 270 nM, RXRa partner concentration 90 nM). In a few lines:
as §1

Assay [5] concerns LXRb homodimer (NR concentration 270 nM). In a few lines: as §1
The test system of assay [6] is PPARa:RXRa (NR concentration 270 nM, RXRa partner concentration 90 nM). In a few lines: as §1
Assay [7] relates to PPARg:RXRa (NR concentration 180 nM, RXRa partner concentration 90 nM). In a few lines:
as §1

Assay [8] concerns PPARg:RXRa 270nM:90nM, anti-RXR (NR concentration 270 nM, RXRa partner concentration 90 nM). In a few lines:
as §1

Assay [9] concerns PPARg:RXRa 30nM:10nM, anti-RXR (NR concentration 30 nM, RXRa partner concentration 10 nM). In a few lines: as §1
For assay [10], the system named is PPARg:RXRa 90nM:30nM, anti-RXR (NR concentration 90 nM, RXRa partner concentration 30 nM). In a few lines:
as §1

Assay [11] concerns PPARg:RXRa DBDmut IVT, anti-RXR (DBD mutation: RXRa K156A/R161A, NR concentration 270 nM, RXRa partner concentration 90 nM). In a few lines:
as §1

Assay [12] concerns PPARg:RXRa IVT, anti-PPARg (NR concentration 270 nM, RXRa partner concentration 90 nM). In a few lines: as §1
The subject of assay [13] is PPARg DBDmut:RXRa IVT, anti-PPARg (DBD mutation: PPARg1 K132A/R137A, NR concentration 270 nM, RXRa partner concentration 90 nM). In a few lines: as §1
Assay [14] concerns PPARg DBDmut IVT, anti-PPARg (DBD mutation: PPARg1 K132A/R137A, NR concentration 270 nM). In a few lines:
as §1

Assay [15] has as its system PPARg homodimer (NR concentration 180 nM). In a few lines:
as §1

The test system of assay [16] is PXR:RXRa (NR concentration 270 nM, RXRa partner concentration 90 nM). In a few lines: as §1
The test system of assay [17] is PXR homodimer (NR concentration 270 nM). In a few lines:
as §1

In assay [18] the test system is RARa:RXR (NR concentration 270 nM, RXRa partner concentration 90 nM). In a few lines: as §1
Assay [19] relates to RARa homodimer (NR concentration 270 nM). In a few lines: as §1
The test system of assay [20] is RARb:RXRa (NR concentration 270 nM, RXRa partner concentration 90 nM). In a few lines: as §1

For GGAACGAGGGCATTCTAGTTGATAGCATGGCGAT, the PBM binding z-score in [1] is 1.44; in assay [2], 1.08; in [3] it was -0.665; in assay [4], 0.264; in [5] it was -0.166; in assay [6] it was 1.21. For the same sequence, the PBM binding z-score in [7] is 0.871; in assay [8], 0.642; in assay [9], -0.247; in [10], 0.231; in [11] it was 3.02; in assay [12], 2.04. Also, the PBM binding z-score is -0.851 in assay [13]; -0.214 in assay [14]; -0.294 in assay [15]; 1.53 in [16]; 0.396 in assay [17]; 0.248 in assay [18]. Also, the PBM binding z-score was -0.43 in assay [19] and 1.58 in [20].
CGAACTAGGTCAAGGTCAGTGAATCTCCGCACGC: the PBM binding z-score in assay [1] stood at 4.73; in assay [2] it was 3.81; in assay [3], 1.23; in [4], 2.95; in assay [5], 0.0681; in assay [6], 5.17. The PBM binding z-score is 8.71 in assay [7]; 6.93 in [8]; 4.44 in assay [9]; 7.24 in assay [10]; 7.95 in assay [11]; 8.28 in assay [12]. Also, the PBM binding z-score was 1.6 in [13]; 0.259 in assay [14]; 3.84 in assay [15]; 3.45 in assay [16]; 1.03 in [17]; 3.61 in assay [18]. For the same sequence, the PBM binding z-score was 1.62 in assay [19] and 4.86 in assay [20].
For TCTCGGAGGACACGAAGGGCAGAGCTTTCCAGAG, the PBM binding z-score in assay [1] is 0.172; in assay [2] it was -0.265; in [3], -0.59; in [4], -0.711; in assay [5] it was -1.26; in [6], -0.128. Also, the PBM binding z-score in [7] is -0.047; in [8], 0.753; in assay [9], 1.78; in assay [10] it was 1.13; in assay [11], 1.13; in assay [12] it was 0.0832. The PBM binding z-score is -0.999 in assay [13]; -0.906 in [14]; -0.399 in [15]; -0.198 in assay [16]; -0.159 in assay [17]; -0.136 in assay [18]. The PBM binding z-score in [19] was -1.15; in [20], 1.97.
On to CTCAAAAGGTCGTGCTCAGGTGAGTATACCAAAC, for which the PBM binding z-score in assay [1] is 5.46; in [2] it was 4.03; in [3], 0.165; in [4], 3.42; in [5] it was 0.129; in assay [6], 4.98. The PBM binding z-score in [7] is 3.14; in [8] it was 3.85; in assay [9], 0.896; in assay [10], 2.75; in assay [11], 1.02; in [12], 2.03. Further, the PBM binding z-score in assay [13] came to 0.582; in [14], 0.851; in [15], 1.51; in assay [16], 3.24; in assay [17], 0.288; in assay [18], 4.2. Moreover, the PBM binding z-score in assay [19] worked out at 0.127; in assay [20], 4.03.
For the sequence TAGCCTGGGTCATGGGCCAGTATACCACGCGAAC, the PBM binding z-score in assay [1] was 3.85; in assay [2], 2.34; in [3] it was -0.426; in [4], 2.04; in assay [5], -0.671; in [6], 4.14. The PBM binding z-score in assay [7] is 4.11; in assay [8], 3.94; in assay [9], 1.09; in assay [10] it was 2.53; in assay [11], 0.288; in assay [12], 3.03. Further, the PBM binding z-score is 0.752 in assay [13]; -1.17 in assay [14]; 1.52 in [15]; 1.73 in assay [16]; -0.609 in [17]; 2.83 in assay [18]. Moreover, the PBM binding z-score was -0.797 in assay [19] and 3.26 in [20].
As to CGTCAAAGTTGAAGGTAACGTAACAGAAAGCAGC, the PBM binding z-score was -0.11 in assay [1]; -0.00279 in [2]; -0.157 in [3]; 0.207 in [4]; -0.458 in assay [5]; 1.02 in [6]. Also, the PBM binding z-score stood at 0.813 in [7]; 1.01 in assay [8]; 0.188 in [9]; 0.76 in assay [10]; 0.274 in assay [11]; 0.441 in [12]. Also, the PBM binding z-score was 0.243 in assay [13]; 0.266 in assay [14]; 0.228 in assay [15]; 0.242 in [16]; -0.121 in assay [17]; 0.656 in [18]. For the same sequence, the PBM binding z-score is 0.1 in [19] and 1.64 in assay [20].
